Results published in PubChem BioAssay AID602478 (National Center for Advancing Translational Sciences (NCATS), 2012).
Inconclusive results are not listed. A call without a number means that no potency is given here. Active and inactive are the calls of the source. The call rests on the fitted dose curve; in most records, active means well fitted activation curve with a large enough effect; inconclusive means small, poorly fitted or top-dose-only effect; inactive means flat fitted curve, though single readings scatter.

Biological target: Luciferin 4-monooxygenase (Photinus pyralis) (UniProt P08659)
Sequence (P08659 whole entry, looked up): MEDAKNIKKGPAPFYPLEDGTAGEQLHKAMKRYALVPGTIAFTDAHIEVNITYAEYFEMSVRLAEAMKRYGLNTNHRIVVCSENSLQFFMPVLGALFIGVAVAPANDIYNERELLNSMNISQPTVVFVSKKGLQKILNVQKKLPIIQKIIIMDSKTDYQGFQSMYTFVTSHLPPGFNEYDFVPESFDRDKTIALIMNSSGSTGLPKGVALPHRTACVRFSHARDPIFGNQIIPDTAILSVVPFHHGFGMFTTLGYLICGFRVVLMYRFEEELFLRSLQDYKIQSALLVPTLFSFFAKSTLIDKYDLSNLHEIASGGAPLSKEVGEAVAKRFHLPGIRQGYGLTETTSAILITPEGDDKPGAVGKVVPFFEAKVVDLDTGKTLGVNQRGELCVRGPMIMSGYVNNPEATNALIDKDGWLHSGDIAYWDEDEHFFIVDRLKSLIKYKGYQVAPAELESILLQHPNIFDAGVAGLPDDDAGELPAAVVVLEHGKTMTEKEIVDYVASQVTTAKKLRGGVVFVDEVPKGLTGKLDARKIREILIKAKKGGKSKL
Assay: FLuc inhibitory activity for the follow-up compounds in a cell-based translational read-through assay (72 hour incubation)
Conditions: GripTite 293 FLucUGA read-through, luminescence; series mostly up to 38.3 µM
Source text: NCGC Assay Overview: Firefly (Photinus pyralis) luciferase is one of the most commonly used transcriptional reporters. It is considered one of the more dynamically responsive reporters - that is, responsive to changes in reporter transcription - as it requires no post-translational modifications and is enzymatically active directly after protein synthesis (Wood, 1998). With no endogenous expression in mammalian cells and without the requirement of external excitation, it offers very little background signal, thus generally providing excellent signal to background for most assays. Previous profiling work to determine the prevalence of compounds that affect FLuc enzymatic activity (PubChem AID 411) identified that ~3% of the MLSMR library (then at ~72K) inhibited FLuc (Auld et al., 2008). […] Of the compounds identified in this profile that inhibited FLuc, 151 compounds were selected for further analysis, in an effort to better understand their mode of inhibiting FLuc. The assay described here was to determine the activity of the compounds in a cell-based firefly luciferase reporter gene assay originally designed to identify compounds that enchanced translational read-through of a FLuc cDNA that contained a premature stop codon (Auld et al., 2009; Auld et al., 2010). Compounds that enhance translational read-through or compounds that stabilize FLuc intracellularly are identified as active compounds in the assay.
NCGC Assay Protocol Summary: Reagents: Transient transfection of FlucUGA construct: TransFast Transfection Reagent (Promega #E2431); FLucUGA construct (refer to Auld et al., 2009) #GripTite 293 MSR Cell Line (Invitrogen #R795-07) #Complete growth media: DMEM (Invitrogen #11965), 10% HIFBS, 0.1mM MEM NEAA, 5mL/L pen-strep (of 5000U/mL stock), 600ug/mL Geneticin #Assay media: DMEM without phenol red (Invitrogen #21063), 5% charcoal-stripped HIFBS (Hyclone #SH30071.03), 0.1mM MEM NEAA In-house detection reagent: 300mM Tris-HCl, 300mM Trizma base, 300mM MgCl, 1% Triton-X100, 5mM DTT, 500uM Coenzyme A trilithium salt (Sigma #C3019),450uM ATP (Sigma #A7699), 1mM D-luciferin sodium salt monohydrate (Biosynth #L8240) Control compounds used were two known firefly luciferase inhibitors (3-(5-(3-chlorophenyl)-1,2,4-oxadiazol-3-yl)benzoic acid and 5-(2-fluorophenyl)-3-phenyl-1,2,4-oxadiazole), and DMSO. Assay Summary: Transient transfection of FlucUGA construct: Day 1: GripTite cells were plated in T175 flasks at a density of 1.75 x 10^7 cells/T175 flask in complete growth media without Geneticin and allowed to grow ON in a 37 degrees Celsius incubator. Day 2: Cells in T175 flask were transfected - with 10ug of DNA and 30uL Transfast in 12mL complete growth media without serum and without Geneticin for 4 hours at 37 degrees Celsius. After incubation, cells were trypsinized, spun down, and resuspended to a concentration of 3.3 x 10^5 cells/mL in assay media. 6uL of cells in assay buffer were dispensed at 2000cells/well (3.3 x 10^5 cells/mL) into Greiner solid-white TC-treated 1536-well plates using a Multidrop Combi (Thermo Fisher Scientific). Plates were incubated for one hour at 37 degree Celsius, 95% humidity, 5% CO2. These assay plates were then treated with 23nL of compound or DMSO using a Kalypsys pin tool, which allows for delivery of a 12-point titration of each compound to the assay plate, with a final compound concentration ranging from approximately ~38uM to 0.2nM. Assay plates were then incubated for 72 hours. After incubation, plates were washed three times with DPBS (7uL/well). After the third wash, 6uL of DPBS was added to each well. 3uL of 3X luciferase detection reagent was then added to each well using a flying reagent dispenser (FRD). After a 15 minute incubation to allow for cell lysis, luciferase activity was measured using a ViewLux CCD imager (PerkinElmer), with an average exposure time of 2-12 seconds.

Structure (SMILES) | Potency
COc1ccc(Br)cc1C(=O)Nc1ccc(C(=O)O)cc1 | inactive
Cc1ccc(C(=O)O/N=C(\N)c2ccccn2)c(Cl)c1 | 1260 nM (active)
COc1ccc2nc(NC(=O)c3nc(S(=O)(=O)Cc4ccc(C)cc4)ncc3Cl)sc2c1 | inactive
O=C(Nc1ccccc1C(=O)O)c1cccc(NC(=O)c2ccc(Br)o2)c1 | inactive
CCOc1ccc2nc(NC(=O)c3ccoc3C)sc2c1 | 449 nM (active)
Cc1ccc(S(=O)(=O)N2CCOCC2)cc1C(=O)Nc1ccccc1C(=O)O | inactive
COc1ccc(C(=O)Nc2cccc(C(=O)O)c2)cc1S(=O)(=O)N1CCCC1 | inactive
CN(C)S(=O)(=O)c1ccc(C(=O)Nc2cccc(C(=O)O)c2)cc1 | inactive
COc1ccc(NS(=O)(=O)c2cccc(C(=O)Nc3ccccc3C(=O)O)c2)cc1 | inactive
CCOc1ccc(C(=O)Nc2ccccc2C(=O)O)cc1 | 14200 nM (active)
Cc1ccc(NS(=O)(=O)c2ccc(Cl)c(C(=O)Nc3cccc(C(=O)O)c3)c2)cc1 | inactive
O=C(Nc1ccccc1C(=O)O)c1ccc(NC(=O)C2CC2)cc1 | inactive
O=C(Nc1ccccc1C(=O)O)c1cccc(C(=O)Nc2ccccc2C(=O)O)c1 | inactive
O=C(Nc1ccccc1C(=O)O)c1ccc(NC(=O)C2CCCCC2)cc1 | inactive
CCc1noc(C)c1C(=O)Nc1nc2ccc(OC)cc2s1 | inactive
COc1cc(C(=O)Nc2cc(C)c(O)c(-c3nc4ccccc4s3)c2)cc(OC)c1OC | inactive
O=C(O)c1ccc(NC(=O)c2ccccc2NC(=O)c2cccc(Br)c2)cc1 | inactive
O=C(O)c1ccc(NC(=O)c2cc(S(=O)(=O)N3CCCCC3)c(Cl)cc2Cl)cc1 | inactive
Cc1cccc(C(=O)Nc2ccccc2C(=O)Nc2ccc(C(=O)O)cc2)c1 | inactive
COc1c(C)cccc1C(=O)Nc1ccc(-c2nc3ccccc3s2)c(Cl)c1 | inactive

Structure (SMILES) | Potency
COc1ccc2nc(NC(=O)c3ccc([N+](=O)[O-])o3)sc2c1 | 20000 nM (active)
CCOc1ccc2nc(NC(=O)c3ccccc3)sc2c1 | 1790 nM (active)
COc1ccc2nc(NC(=O)c3cccc(S(=O)(=O)N4CCOCC4)c3)sc2c1 | inactive
O=C(Nc1ccccc1C(=O)O)c1cccc(NC(=O)c2ccccc2Br)c1 | inactive
CC(=O)Oc1ccc(C(=O)Nc2ccccc2C(=O)Nc2ccc(C(=O)O)cc2)cc1 | inactive
COc1cc(OC)cc(C(=O)Nc2ccccc2-c2nc3ccccc3s2)c1 | inactive
COc1ccc2nc(NC(=O)c3ccco3)sc2c1 | 634 nM (active)
CCn1c(C)nc2cc(-c3nc4n(n3)Cc3ccccc3-4)ccc21 | 79.8 nM (active)
CC(C)CC(=O)Nc1cccc(C(=O)Nc2ccccc2C(=O)O)c1 | inactive
Cc1ccc(S(=O)(=O)N2CCN(C(=O)c3ccccc3-c3nc4ccccc4s3)CC2)c(C)c1 | inactive
O=C(Nc1ccccc1C(=O)O)c1cccc(S(=O)(=O)Nc2ccc(Br)cc2)c1 | inactive
COc1ccc2nc(NC(=O)c3cnccn3)sc2c1 | 3560 nM (active)
Cc1cccc(NS(=O)(=O)c2cccc(C(=O)Nc3cccc(C(=O)O)c3)c2)c1 | inactive
Cc1c(NC(=O)C(C)(C)C)cccc1-c1nc2ccccc2s1 | inactive
COc1cc(OC)cc(C(=O)Nc2ccc(-c3nc4ccccc4s3)c(C)c2)c1 | inactive
CC(C)Oc1ccc(C(=O)Nc2ccc(-c3nc4ccccc4s3)cc2)cc1 | inactive
CC(C)(C)NC(=O)c1ccccc1-c1nc2ccccc2s1 | inactive
CC(=O)Nc1cccc(C(=O)Nc2ccccc2C(=O)O)c1 | inactive
O=C(Nc1ccccc1C(=O)O)c1cc(S(=O)(=O)Nc2cccc(F)c2)ccc1Cl | inactive
O=C(O)c1cccc(NC(=O)c2cccc(S(=O)(=O)N3CCc4ccccc4C3)c2)c1 | inactive
